In PubChem BioAssay (NCI):
Compounds without any hit were thinned out: in the full panel of roughly 79,000, 15% have a hit. Unmarked numbers belong to inactive results. Activity calls are given as the source filed them. Rule as the data show it: active = growth inhibition above about 70%; inactive = the rest.

Assay: NCI Yeast Anticancer Drug Screen. Data for the mlh1 rad18 strain (AID 175)
Details: S. cerevisiae mlh1 rad18 strain growth inhibition; at 50.0 µM; stronger effect = higher value
Summary of the method: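 Test agents were incubated with a yeast strain of defined genotype (DNA damage repair defect). Inhibition of growth was derived by comparison with vehicle-exposed cultures.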
With `O=C(CCCc1ccccc1)OCC(=O)c1ccc(-c2ccccc2)cc1` the growth inhibition was 14.6%.
Molecule `O=COC1CC2CC1c1ccccc12` (configuration not stated) has a growth inhibition of 6.8%.
With `Cc1cccc(C(O)(c2cccc(C)c2)C2(O)CCCCC2)c1` the growth inhibition was 6.9%.
With `c1ccc2c(c1)NCCOCCNc1ccccc1OCCNCCO2` the growth inhibition was 6.75%.
`CC(SSc1ccc(C(C)(C)C)cc1)c1ccccc1` (configuration not stated) gave a growth inhibition of -1.4%.
In the case of `O=C1C(N=Nc2ccc(S(=O)(=O)Nc3ccccn3)cc2)C(=O)N(c2ccccc2)C(=S)N1c1ccccc1`, the growth inhibition was 23.6%.
With `COc1ccc(NS(=O)(=O)c2ccc(N=Cc3c4ccccc4nc4ccccc34)cc2)nn1` the growth inhibition was 90.8% (active).
With `CN(C)CCCN1c2ccccc2Sc2ccc3ccccc3c21` the growth inhibition was 14.8%.
`COC(=O)C1(CC(=O)C2CC2)NC(=S)NC(=O)C1C#N` (configuration not stated) showed a growth inhibition of 5.2%.
In the case of `O=C1N=C(c2ccccc2)C(c2ccccc2)N1` (configuration not stated), the growth inhibition was 8.65%.
Molecule `COc1ccc(C(=O)C[n+]2cc(Br)cc(Br)c2)cc1` has a growth inhibition of -8.95%.
Work on `C=C1C(=O)OC2/C=C(\C)C(OC(C)=O)C3OC3C(C)(O)CC(OC(=O)/C(C)=C/C)C12` (configuration not stated) yielded a growth inhibition of -13.1%.
For `CC(=O)N/C(=C\c1ccccc1)C(N)=O`, the growth inhibition was 1.55%.
For `CNC(=S)N(C)/N=C/c1ccccc1`, the growth inhibition was 3%.
For `N#CC(c1ccccc1)N(CCCCCCN(C(=O)c1ccccc1)C(C#N)c1ccccc1)C(=O)c1ccccc1` (configuration not stated), the growth inhibition was -29.1%.
`CCOC(=O)c1cccc(NC(=O)CCl)c1` gave a growth inhibition of 49.5%.
Molecule `CC1(C)C(C#N)C1C1=C(N2CCOCC2)[C@]2(C)C(OC(=O)c3ccccc3)CC[C@@H]2C1` (some centres not stated) has a growth inhibition of 4.15%.
